The source of these data is PubChem BioAssay (NCI).

Among the test systems are NCI-H23 lung; NCI-H226 lung; NCI-H322M lung; HOP-62 NSCLC; NCI-H460 lung; HOP-92 NSCLC; NCI-H522 lung; A549/ATCC NSCLC; 786-0 renal; COLO 205 colon; DU-145 prostate; K-562 leukemia; MALME-3M melanoma; MDA-MB-231 breast; RXF 393 renal; SF-268 CNS; SF-295 CNS; SF-539 CNS; UACC-257 melanoma; M14 melanoma.
Experiment in all cases: NCI-60 one-dose screen, 48 h (100 = growth as untreated, 0 = no growth, -100 = all killed)
Holding throughout (conditions): 10 µM unless noted

About 83,000 compounds went through this panel and 20% of them were active in at least one assay; those are over-represented in the sample as a whole.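 Method: cells in 96-well plates; compound added at one concentration; 48 h incubation; percent growth measured; values under 10 scored active.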 Values without a mark were called inactive. Active and inactive are the calls of the source.

Regarding `COCCNC(C(=O)c1ccccc1)c1ccccc1` (stereo not given), the growth is 103% in the assay on NCI-H23 lung; 91% with NCI-H226 lung; 100% in the assay on NCI-H322M lung; 100% in the assay with HOP-62 NSCLC; 108% in the assay on NCI-H460 lung; 85.7% in the assay on HOP-92 NSCLC. In addition, the growth in the assay with NCI-H522 lung is 107%; in the assay on A549/ATCC NSCLC, 99.8%; in the assay on 786-0 renal it was 92.5%; in the assay on COLO 205 colon, 117%; with DU-145 prostate, 107%; with K-562 leukemia it was 103%. The growth with MALME-3M melanoma was 102%; with MDA-MB-231 breast it was 102%; in the assay on RXF 393 renal it was 101%; with SF-268 CNS, 94.3%; with SF-295 CNS, 98%; with SF-539 CNS it was 99.7%. Also, the growth in the assay with UACC-257 melanoma is 97.6%; with M14 melanoma, 100%.
On to `O=C(NCCNc1nccc(-c2c(-c3cccc(O)c3)nc3sccn23)n1)Nc1cc(C(F)(F)F)cc(C(F)(F)F)c1`, for which the growth with NCI-H23 lung was 90.9%; with NCI-H226 lung, 101%; in the assay with NCI-H322M lung, 87%; with HOP-62 NSCLC, 118%; with NCI-H460 lung, 51.8%; in the assay with HOP-92 NSCLC, 74.4%. The growth in the assay on NCI-H522 lung was 69.5%; in the assay on A549/ATCC NSCLC, 57.7%; in the assay on 786-0 renal it was 82%; with COLO 205 colon it was 45.1%; in the assay with DU-145 prostate, 97.1%; with K-562 leukemia it was 72.7%. For the same molecule, the growth is 60.5% in the assay on MALME-3M melanoma; 41.4% in the assay with MDA-MB-231 breast; 41.4% in the assay with RXF 393 renal; 69.4% with SF-268 CNS; 66.7% in the assay with SF-295 CNS; 96.5% in the assay with SF-539 CNS. Also, the growth with UACC-257 melanoma is 57%; in the assay with M14 melanoma it was 21.4%.
As for `COc1ccc2c(c1)nnc1c3cccnc3[nH]c21`, the growth in the assay on NCI-H23 lung was 25.5%; in the assay with NCI-H226 lung, 19.7%; in the assay on NCI-H322M lung, 43.3%; with HOP-62 NSCLC, 6.44% (active); in the assay with NCI-H460 lung, -49.4% (active); with HOP-92 NSCLC it was -36.5% (active). Further, the growth with NCI-H522 lung is -34.4% (active); with A549/ATCC NSCLC it was 40.8%; in the assay on 786-0 renal it was -37.2% (active); in the assay with COLO 205 colon, -62.3% (active); with DU-145 prostate, -18.3% (active); with K-562 leukemia it was -41.1% (active). The growth with MALME-3M melanoma is 11.4%; in the assay with MDA-MB-231 breast it was 0.316% (active); with RXF 393 renal, -67.2% (active); in the assay on SF-268 CNS, -24.8% (active); in the assay on SF-295 CNS, 39.8%; in the assay with SF-539 CNS, -48.7% (active). In addition, the growth with UACC-257 melanoma was 33.5%; with M14 melanoma, 4.79% (active).
For `O=C1C(Cl)=C(Nc2cccc3cc4ccccc4nc23)C(=O)c2ccccc21`, the growth with NCI-H23 lung was 54.7%; in the assay on NCI-H226 lung, 67.2%; with NCI-H322M lung, 51%; in the assay with HOP-62 NSCLC, 45.9%; in the assay on NCI-H460 lung it was 18.2%; in the assay with HOP-92 NSCLC, 74.9%. Also, the growth in the assay with NCI-H522 lung is 22.3%; in the assay with A549/ATCC NSCLC, 29.8%; in the assay with 786-0 renal it was 50.1%; in the assay on COLO 205 colon, 12%; in the assay on DU-145 prostate it was 44%; in the assay with K-562 leukemia, 27.9%. In addition, the growth in the assay on MALME-3M melanoma is 48.9%; with MDA-MB-231 breast, 44%; with RXF 393 renal, 65.2%; in the assay with SF-268 CNS, 45%; in the assay on SF-295 CNS, 53.8%; with SF-539 CNS, 40.7%. The growth with UACC-257 melanoma was 45.6%; with M14 melanoma, 56.4%.
With `C[C@H]1C=C(C[C@@H](O)CC#CC#CCCCCC[C@@H](O)[C@H]2CCC(=O)O2)C(=O)O1`, the growth in the assay with NCI-H23 lung was 99.9%; in the assay on NCI-H226 lung, 98.6%; in the assay with NCI-H322M lung, 114%; with HOP-62 NSCLC, 94.5%; in the assay on NCI-H460 lung, 118%; with HOP-92 NSCLC, 99.9%. The growth in the assay on NCI-H522 lung is 78.7%; in the assay with A549/ATCC NSCLC it was 111%; in the assay with 786-0 renal, 190%; with COLO 205 colon it was 115%; in the assay on DU-145 prostate it was 109%; with K-562 leukemia, 86.3%. Also, the growth was 105% in the assay on MALME-3M melanoma; 96.4% with MDA-MB-231 breast; 103% with RXF 393 renal; 110% in the assay on SF-268 CNS; 106% in the assay on SF-295 CNS; 93.1% with SF-539 CNS. In addition, the growth was 91.8% in the assay with UACC-257 melanoma and 137% with M14 melanoma.
On to `CNC(=O)NN`, for which the growth in the assay with NCI-H23 lung was 98.2%; in the assay on NCI-H226 lung, 103%; with NCI-H322M lung, 103%; in the assay with HOP-62 NSCLC, 94.7%; in the assay on NCI-H460 lung it was 105%; in the assay on HOP-92 NSCLC it was 82.5%. Moreover, the growth in the assay on NCI-H522 lung was 104%; in the assay on A549/ATCC NSCLC, 98.9%; in the assay on 786-0 renal, 107%; in the assay on COLO 205 colon, 94.5%; in the assay on DU-145 prostate, 103%; in the assay on K-562 leukemia, 109%. In addition, the growth is 93.7% with MALME-3M melanoma; 108% with MDA-MB-231 breast; 108% in the assay on RXF 393 renal; 111% in the assay on SF-268 CNS; 99.6% with SF-295 CNS; 97% in the assay with SF-539 CNS. In addition, the growth in the assay on UACC-257 melanoma was 100%; with M14 melanoma, 98.1%.
Regarding `NS(=O)(=O)c1ccc(Nc2nc(O)c(/C=C3\C=Nc4ccccc43)s2)cc1`, the growth in the assay with NCI-H23 lung was 92%; with NCI-H226 lung it was 99.6%; with NCI-H322M lung, 90.7%; in the assay on HOP-62 NSCLC, 97.5%; in the assay with NCI-H460 lung, 98.6%; in the assay with HOP-92 NSCLC, 114%. Moreover, the growth was 92% in the assay with NCI-H522 lung; 90.4% in the assay on A549/ATCC NSCLC; 106% with 786-0 renal; 122% in the assay on COLO 205 colon; 110% with DU-145 prostate; 101% with K-562 leukemia. In addition, the growth in the assay with MALME-3M melanoma was 92.7%; with MDA-MB-231 breast it was 87.9%; with RXF 393 renal it was 111%; in the assay on SF-268 CNS, 106%; in the assay on SF-295 CNS it was 102%; with SF-539 CNS, 98.1%. For the same molecule, the values for the growth with UACC-257 melanoma and with M14 melanoma were 88.7% and 103%, respectively.
For the molecule `CCN(CC)CCC(C(=O)O)(c1ccccc1)c1ccccc1`, the growth is 95.3% in the assay on NCI-H23 lung; 106% in the assay on NCI-H226 lung; 103% in the assay with NCI-H322M lung; 86.5% with HOP-62 NSCLC; 105% in the assay on NCI-H460 lung; 101% with HOP-92 NSCLC. Moreover, the growth was 89.7% in the assay with NCI-H522 lung; 110% in the assay with A549/ATCC NSCLC; 96.4% in the assay with 786-0 renal; 101% with COLO 205 colon; 107% in the assay on DU-145 prostate; 102% in the assay on K-562 leukemia. The growth is 89.7% with MALME-3M melanoma; 99.4% in the assay with MDA-MB-231 breast; 118% in the assay on RXF 393 renal; 93.9% in the assay with SF-268 CNS; 97% in the assay with SF-295 CNS; 93.9% with SF-539 CNS. Besides, the figures for the growth in the assay with UACC-257 melanoma and with M14 melanoma were 113% and 97%, respectively.
